# Activity calls are given as the source filed them. The calls were made as follows: active = hit-call score of the fitted dose curve at least 0.9, where 1 is the maximum; inactive = score below 0.9.
# What was measured:
# [1] = ATG_CRE_CIS: Attagene CIS-FACTORIAL HepG2 Assay for human cAMP Responsive Element (CRE) binding protein 3 (AID 2282926); conditions: HepG2 CRE cis-reporter, Attagene multiplexed mRNA; actives raise or lower the signal
# Summary of the method: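 Readout: fluorescently labelled reporter transcripts resolved by capillary electrophoresis after RT-PCR, taken 24 h post-dosing in transfected HepG2. Endogenous transcription factor activity drives each cis-element reporter; gain or loss of signal fitted relative to DMSO control.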
# [2] = molecular target: CCAAT/enhancer-binding protein beta (Homo sapiens) (UniProt P17676); assay: ATG_C_EBP_CIS: Attagene CIS-FACTORIAL HepG2 Assay for human CCAAT/Enhancer Binding Protein (C/EBP) beta (AID 2282927); conditions: HepG2 Attagene cis-factorial transcription factor reporter; actives raise or lower the signal
# Summary of the method: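 Chemical-treated HepG2 cells (24 h) bearing cis-regulated reporter constructs were processed for total RNA, then reverse transcription, PCR amplification, fluorescent primer extension and fragment analysis; gain- and loss-of-signal were fitted against DMSO.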
# [3] = ATG_CMV_CIS: Attagene CIS-FACTORIAL HepG2 Assay for human CMV (Internal Marker) (AID 2282928); conditions: HepG2 CMV promoter reporter, transcription factor profiling; actives raise or lower the signal;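 also: endpoint acts as a background internal control marker rather than a target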
# Summary of the method: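 Readout: fluorescent reporter cDNA fragments separated by capillary electrophoresis after RT-PCR and HpaI cut. Cells: HepG2 carrying transfected cis-promoter reporter constructs, dosed 24 h. Endpoint serves as background internal-marker control, fit bidirectionally versus DMSO.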
# [4] = ATG_DR4_LXR_CIS: Attagene CIS-FACTORIAL HepG2 Assay for human Liver X Receptor (LXR), DR4 submotif (AID 2282929); conditions: HepG2 Attagene DR4 cis-reporter, mRNA transcription; actives raise or lower the signal
# Summary of the method: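 HepG2 cells were transiently transfected with multiple cis-regulated reporter units and dosed for 24 hours. The DR4 reporter mRNA was quantified by RT-PCR, 6-FAM labelling and capillary electrophoresis. Bidirectional fits used DMSO as baseline.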
# [5] = molecular target: Aryl hydrocarbon receptor (Homo sapiens) (UniProt P35869); assay: ATG_Ahr_CIS: Attagene CIS-FACTORIAL HepG2 Assay for human Aryl Hydrocarbon Receptor (Ahr) (AID 2282930); conditions: HepG2 AhR cis-factorial reporter transcription; actives raise or lower the signal
# Summary of the method: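 Following 24 h of chemical dosing, transfected HepG2 liver cells with cis-driven reporter units were lysed for RNA; reporter mRNA was quantified via RT-PCR and capillary electrophoresis, and responses fitted bidirectionally from DMSO.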
# [6] = ATG_AP_1_CIS: Attagene CIS-FACTORIAL HepG2 Assay for human Activator Protein 1 (AP-1) (AID 2282931); conditions: HepG2 Attagene cis-factorial AP-1 reporter mRNA; actives raise or lower the signal
# Summary of the method: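 HepG2 cells transiently transfected with cis-element-driven reporter transcription units, dosed for 24 hours. Reporter mRNA measured by RT-PCR, 6-FAM labelling, HpaI digestion and capillary electrophoresis. Bidirectional fitting against DMSO baseline.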
# [7] = ATG_AP_2_CIS: Attagene CIS-FACTORIAL HepG2 Assay for human Activator Protein 2 (AP-2) (AID 2282932); conditions: HepG2 AP-2 cis-reporter, Attagene transcription factor profiling; actives raise or lower the signal
# Summary of the method: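 Assay in transfected HepG2 with promoter-regulated reporters, 24 h incubation after dosing. Signal is reporter mRNA fluorescence (RT-PCR, capillary electrophoresis), analysed for both increases and decreases relative to DMSO controls.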
# [8] = ATG_BRE_CIS: Attagene CIS-FACTORIAL HepG2 Assay for human Bone Morphogenetic Protein (BMP) Response Element (BRE) (AID 2282933); conditions: HepG2 BMP response element reporter, Attagene transcription factor profiling; actives raise or lower the signal
# Summary of the method: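 HepG2 cells transiently transfected with multiplexed cis-element reporter units were dosed with chemical for 24 h. Reporter mRNA was measured by RT-PCR with fluorescent labelling, HpaI digestion and capillary electrophoresis; bidirectional fitting relative to DMSO.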
# [9] = molecular target: Retinoic acid receptor alpha (Homo sapiens) (UniProt P10276); assay: ATG_DR5_RAR_CIS: Attagene CIS-FACTORIAL HepG2 Assay for human Retinoic Acid Receptor Alpha (RARE), DR5 submotif (AID 2282934); conditions: HepG2 Attagene cis-factorial RARE DR5 reporter, mRNA; actives raise or lower the signal;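 as to AC50: reporter responds to endogenous RAR alpha beta and gamma in HepG2 not RARA alone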
# Summary of the method: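 Transfected HepG2 reporter cells are exposed to chemicals for 24 h. Then RNA is extracted and the DR5 element reporter transcript is measured by RT-PCR and capillary electrophoresis, with bidirectional curve fitting relative to DMSO.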
# [10] = molecular target: Transcription factor E2F1 (Homo sapiens) (UniProt Q01094); assay: ATG_E2F_CIS: Attagene CIS-FACTORIAL HepG2 Assay for human E2F Transcription Factor 1 (AID 2282935); conditions: HepG2 Attagene cis-reporter, E2F reporter RNA transcripts; actives raise or lower the signal
# Summary of the method: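 In this cis-factorial format, endogenous factor activity drives transfected reporters in HepG2; transcripts collected at 24 h are quantified by fluorescence after RT-PCR and capillary separation.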
# Sequence of Retinoic acid receptor alpha (Homo sapiens) (P10276 whole entry, looked up): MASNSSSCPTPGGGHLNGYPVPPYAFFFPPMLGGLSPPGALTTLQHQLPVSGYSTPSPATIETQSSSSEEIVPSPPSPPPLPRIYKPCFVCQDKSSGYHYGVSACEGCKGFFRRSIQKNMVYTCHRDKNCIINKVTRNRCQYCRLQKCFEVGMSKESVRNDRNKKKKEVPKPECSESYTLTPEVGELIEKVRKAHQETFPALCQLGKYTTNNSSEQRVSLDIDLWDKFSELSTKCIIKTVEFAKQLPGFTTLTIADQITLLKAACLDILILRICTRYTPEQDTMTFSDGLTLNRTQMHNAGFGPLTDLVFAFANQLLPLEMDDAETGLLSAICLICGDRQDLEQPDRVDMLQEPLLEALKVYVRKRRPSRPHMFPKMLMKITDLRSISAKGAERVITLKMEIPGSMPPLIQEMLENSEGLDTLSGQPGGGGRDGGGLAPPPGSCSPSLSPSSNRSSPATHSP
# Sequence of Transcription factor E2F1 (Homo sapiens) (Q01094 whole entry, looked up): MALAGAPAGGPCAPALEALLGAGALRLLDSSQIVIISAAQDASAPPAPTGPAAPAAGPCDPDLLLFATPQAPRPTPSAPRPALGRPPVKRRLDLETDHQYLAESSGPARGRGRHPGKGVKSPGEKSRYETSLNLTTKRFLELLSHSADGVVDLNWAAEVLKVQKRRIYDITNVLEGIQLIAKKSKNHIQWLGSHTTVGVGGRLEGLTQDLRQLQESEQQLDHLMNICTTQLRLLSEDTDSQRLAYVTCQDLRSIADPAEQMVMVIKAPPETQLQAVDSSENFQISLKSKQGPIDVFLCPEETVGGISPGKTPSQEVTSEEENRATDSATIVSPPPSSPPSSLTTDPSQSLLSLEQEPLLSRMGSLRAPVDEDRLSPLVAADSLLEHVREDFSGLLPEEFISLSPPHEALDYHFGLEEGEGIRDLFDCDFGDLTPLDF
# Sequence of CCAAT/enhancer-binding protein beta (Homo sapiens) (P17676 whole entry, looked up, the tested form may be a part): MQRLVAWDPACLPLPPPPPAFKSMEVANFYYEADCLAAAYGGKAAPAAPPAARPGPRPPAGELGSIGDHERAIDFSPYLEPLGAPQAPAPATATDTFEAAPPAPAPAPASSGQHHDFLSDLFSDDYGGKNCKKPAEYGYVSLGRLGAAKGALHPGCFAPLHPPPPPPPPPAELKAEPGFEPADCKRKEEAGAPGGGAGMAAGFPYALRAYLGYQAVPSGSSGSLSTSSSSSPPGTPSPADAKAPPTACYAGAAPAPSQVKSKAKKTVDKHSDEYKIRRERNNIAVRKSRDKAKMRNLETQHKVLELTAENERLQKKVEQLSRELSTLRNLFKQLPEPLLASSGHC
# Sequence of Aryl hydrocarbon receptor (Homo sapiens) (P35869 whole entry, looked up): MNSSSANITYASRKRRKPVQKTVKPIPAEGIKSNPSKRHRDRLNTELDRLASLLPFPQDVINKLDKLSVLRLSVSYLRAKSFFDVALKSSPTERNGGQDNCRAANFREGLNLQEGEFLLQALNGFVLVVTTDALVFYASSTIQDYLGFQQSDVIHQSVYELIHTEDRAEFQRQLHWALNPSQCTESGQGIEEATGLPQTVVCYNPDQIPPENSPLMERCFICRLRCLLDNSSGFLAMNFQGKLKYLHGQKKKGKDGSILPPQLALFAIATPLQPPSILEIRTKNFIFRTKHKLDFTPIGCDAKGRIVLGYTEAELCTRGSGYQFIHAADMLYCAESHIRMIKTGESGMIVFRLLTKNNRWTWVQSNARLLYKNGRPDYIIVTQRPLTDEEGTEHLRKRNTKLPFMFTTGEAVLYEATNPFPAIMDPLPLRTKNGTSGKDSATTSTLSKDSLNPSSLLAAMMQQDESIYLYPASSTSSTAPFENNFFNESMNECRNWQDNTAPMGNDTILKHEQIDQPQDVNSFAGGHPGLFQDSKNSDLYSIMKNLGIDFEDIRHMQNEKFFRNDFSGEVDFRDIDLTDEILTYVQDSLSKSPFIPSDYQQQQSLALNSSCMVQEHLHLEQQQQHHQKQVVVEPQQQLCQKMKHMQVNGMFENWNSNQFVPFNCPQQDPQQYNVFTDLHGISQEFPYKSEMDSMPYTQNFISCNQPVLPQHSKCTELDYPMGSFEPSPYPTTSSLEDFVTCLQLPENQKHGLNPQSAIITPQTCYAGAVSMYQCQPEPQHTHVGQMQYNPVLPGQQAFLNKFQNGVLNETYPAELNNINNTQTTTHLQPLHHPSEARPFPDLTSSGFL
SMILES,outcome [1],outcome [2],outcome [3],outcome [4],outcome [5],outcome [6],outcome [7],outcome [8],outcome [9],outcome [10],AC50 [5],AC50 [3],AC50 [4],AC50 [6],AC50 [8],AC50 [9],AC50 [7],AC50 [10]
CN(C)CCCN(C)C,inactive,inactive,inactive,inactive,inactive,inactive,inactive,inactive,inactive,inactive,,,,,,,,
O=C(O)c1cc2ccccc2nc1C(=O)O,inactive,inactive,inactive,inactive,,inactive,inactive,inactive,inactive,inactive,41.1 µM (active),,,,,,,
Cc1ccc(N/N=c2\c(=O)cc/c(=N/Nc3ccc(S(=O)(=O)O)cc3)c2=O)c(C)c1,inactive,inactive,inactive,inactive,,inactive,inactive,inactive,inactive,inactive,9.18 µM (active),,,,,,,
COC(=O)C1=C(C)NC(C)=C(C(=O)OCC(C)C)C1c1ccccc1[N+](=O)[O-] (stereo not given),inactive,inactive,inactive,inactive,inactive,inactive,inactive,inactive,inactive,inactive,,,,,,,,
CCC(CO)CO,inactive,inactive,inactive,inactive,inactive,inactive,inactive,inactive,inactive,inactive,,,,,,,,
O=C1CCCCCCCCCCCCCCCO1,inactive,inactive,,,,inactive,inactive,inactive,inactive,inactive,61.9 µM (active),72.9 µM (active),63.2 µM (active),,,,,
O=CN1CCCCC1,inactive,inactive,inactive,inactive,inactive,inactive,inactive,inactive,inactive,inactive,,,,,,,,
CCOC(=O)CC,inactive,inactive,inactive,inactive,inactive,inactive,inactive,inactive,inactive,inactive,,,,,,,,
C=CC(C)(CCC=C(C)C)OC(=O)CC(C)C (stereo not given),inactive,inactive,,,inactive,,inactive,inactive,inactive,inactive,,75.3 µM (active),133 µM (active),119 µM (active),,,,
CCN(CCO)c1cccc(C)c1,inactive,inactive,inactive,inactive,,inactive,inactive,inactive,inactive,inactive,55 µM (active),,,,,,,
Nc1cccc(C(F)(F)F)c1,inactive,inactive,inactive,inactive,inactive,inactive,inactive,inactive,inactive,inactive,,,,,,,,
CCCCNc1ccc(NCCCC)c2c1C(=O)c1ccccc1C2=O,inactive,inactive,inactive,inactive,inactive,inactive,inactive,inactive,inactive,inactive,,,,,,,,
CC(=O)OCC(C)OC(C)=O (stereo not given),inactive,inactive,inactive,inactive,inactive,inactive,inactive,inactive,inactive,inactive,,,,,,,,
COc1ccc(NC(C)=O)cc1N,inactive,inactive,inactive,inactive,,inactive,inactive,inactive,inactive,inactive,50.4 µM (active),,,,,,,
CCO[Si](CCCN=C=O)(OCC)OCC,inactive,inactive,inactive,inactive,inactive,inactive,inactive,inactive,inactive,inactive,,,,,,,,
C=C1[C@H]2CC[C@@H]3[C@H]2C(C)(C)CCC[C@]13C,inactive,inactive,,inactive,inactive,inactive,inactive,inactive,inactive,inactive,,100 µM (active),,,,,,
O=S(=O)(O)CC(O)CCl (stereo not given),inactive,inactive,inactive,inactive,inactive,inactive,inactive,inactive,inactive,inactive,,,,,,,,
SCCc1cnccn1,inactive,inactive,,inactive,inactive,,inactive,,,inactive,,53.9 µM (active),,27.8 µM (active),23.1 µM (active),27.6 µM (active),,
CCCCCCC1(C)CCC(=O)O1 (stereo not given),inactive,inactive,inactive,inactive,,inactive,inactive,inactive,inactive,inactive,44.4 µM (active),,,,,,,
CCCCCC(C)O (stereo not given),inactive,inactive,inactive,inactive,inactive,inactive,inactive,inactive,inactive,inactive,,,,,,,,
CC(CC=O)c1ccccc1 (stereo not given),inactive,inactive,inactive,,,,inactive,inactive,inactive,inactive,123 µM (active),,71.7 µM (active),131 µM (active),,,,
CCCCCCCCCCCCCCCC[N+](C)(C)CC,inactive,inactive,,,inactive,,,inactive,inactive,,,8.84 µM (active),9.13 µM (active),16.3 µM (active),,,12.6 µM (active),5.48 µM (active)
O=c1[nH]c(=O)c2[nH]c(=O)[nH]c2[nH]1,inactive,inactive,inactive,inactive,inactive,inactive,inactive,inactive,inactive,inactive,,,,,,,,
CCc1c(C(=O)O)c(=O)cnn1-c1ccc(Cl)cc1,inactive,inactive,inactive,inactive,inactive,inactive,inactive,inactive,inactive,inactive,,,,,,,,

SMILES,outcome [1],outcome [2],outcome [3],outcome [4],outcome [5],outcome [6],outcome [7],outcome [8],outcome [9],outcome [10],AC50 [5],AC50 [3],AC50 [4],AC50 [6],AC50 [8],AC50 [9],AC50 [7],AC50 [10]
S=C(NC1CCCCC1)NC1CCCCC1,inactive,inactive,inactive,inactive,inactive,inactive,inactive,inactive,inactive,inactive,,,,,,,,
CC(C)=CCC/C(C)=C\C#N,inactive,inactive,inactive,inactive,inactive,inactive,inactive,inactive,inactive,inactive,,,,,,,,
O=C(O)CCCCCCCCCC(=O)O,inactive,inactive,inactive,inactive,inactive,inactive,inactive,inactive,inactive,inactive,,,,,,,,
CC(CC=O)CCCC(C)(C)O (stereo not given),inactive,inactive,inactive,inactive,inactive,inactive,inactive,inactive,inactive,inactive,,,,,,,,
O=C1CC2CC1C1CCCC21 (stereo not given),inactive,inactive,inactive,inactive,inactive,inactive,inactive,inactive,inactive,inactive,,,,,,,,
CCCCC/C=C\C/C=C\CCCCCCCC(=O)OC,inactive,inactive,inactive,inactive,inactive,,inactive,,,inactive,,,,132 µM (active),126 µM (active),71.2 µM (active),,
OC1CCCCCCCCCCC1,inactive,inactive,,,inactive,inactive,inactive,inactive,inactive,inactive,,75.4 µM (active),40.5 µM (active),,,,,
NC(=O)c1ccccc1O,inactive,inactive,inactive,inactive,inactive,inactive,inactive,inactive,inactive,inactive,,,,,,,,
FC(F)(F)C(=NOCC1OCCO1)c1ccc(Cl)cc1,inactive,inactive,inactive,,inactive,inactive,inactive,,inactive,inactive,,,38.1 µM (active),,150 µM (active),,,
C=CC(C)(CCC=C(C)C)OC(=O)C(C)C (stereo not given),inactive,inactive,,inactive,inactive,,inactive,inactive,inactive,inactive,,141 µM (active),,146 µM (active),,,,
CCCCCCC(O)CO (stereo not given),inactive,inactive,inactive,inactive,inactive,inactive,inactive,inactive,inactive,inactive,,,,,,,,
Nc1ccc(Oc2ccc(N)c(N)c2)cc1,inactive,inactive,,inactive,inactive,inactive,inactive,inactive,inactive,inactive,,85.5 µM (active),,,,,,
Cc1cccc(N(C)C(=S)Oc2ccc3ccccc3c2)c1,inactive,inactive,inactive,inactive,inactive,inactive,inactive,inactive,inactive,inactive,,,,,,,,
CC(C)(C)c1ccc(-c2ccc(C(C)(C)C)cc2)cc1,inactive,inactive,,inactive,inactive,inactive,inactive,inactive,inactive,inactive,,51.8 µM (active),,,,,,
O=C1CCCC(=O)O1,inactive,inactive,inactive,inactive,inactive,inactive,inactive,inactive,inactive,inactive,,,,,,,,
c1ccc2c(c1)ccc1cc3c(ccc4ccccc43)cc12,inactive,inactive,inactive,inactive,,inactive,inactive,inactive,inactive,inactive,0.0244 µM (active),,,,,,,
Cc1cccc(C(=O)O)c1,inactive,inactive,inactive,inactive,inactive,inactive,inactive,inactive,inactive,inactive,,,,,,,,
O=C(c1ccc(O)cc1)c1ccc(O)cc1O,inactive,inactive,,inactive,inactive,inactive,inactive,,inactive,inactive,,68.7 µM (active),,,100 µM (active),,,
Nc1ccc(Cl)cc1Cl,inactive,inactive,inactive,inactive,inactive,inactive,inactive,inactive,inactive,inactive,,,,,,,,
Cc1cc(C)c(C)c(C)c1,inactive,inactive,inactive,inactive,inactive,inactive,inactive,inactive,inactive,inactive,,,,,,,,
CCCCC(CC)COC(=O)c1ccccc1 (stereo not given),inactive,inactive,inactive,inactive,inactive,inactive,inactive,inactive,inactive,inactive,,,,,,,,
CCCCCCCC(C)=O,inactive,inactive,inactive,inactive,inactive,inactive,inactive,inactive,inactive,inactive,,,,,,,,
CC(=O)CC(N)=O,inactive,inactive,inactive,inactive,inactive,inactive,inactive,inactive,inactive,inactive,,,,,,,,
C=CC(C)(C)C,inactive,inactive,inactive,inactive,inactive,inactive,inactive,inactive,inactive,inactive,,,,,,,,

# Reference: PubChem BioAssay (EPA / NIEHS)
